Test [1] concerns the target Cellular tumor antigen p53 (Homo sapiens) (UniProt P04637). Kind of test: TOX21_p53_BLA_p3_ratio: Tox21 HCT-116 p53 Agonism Beta-lactamase Assay, Ratio, Phase 3 (AID 2283596). In a few lines:
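HCT116 p53-bla cells (4000/well) given compound in DMSO (217-fold dilution) after 5 h, incubated 16 h at 37C. CCF4-AM substrate 2 h at room temperature; 460/530 nm emission ratio, gain fitted against DMSO.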

The nature of test [2]: TOX21_p53_BLA_p4_viability: Viability Assessment in the Tox21 HCT-116 p53 Agonism Beta-lactamase Assay, Phase 4 (AID 2283597).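 Also: hits lower the luminescence signal meaning cytotoxicity.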 Summed up: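 HCT-116 p53-bla cells, 4000/well, dosed after 5 h attachment and incubated 16 h at 37 °C, 5% CO2. Viability from CellTiter-Glo ATP luminescence after 30 min at room temperature, taken after the beta-lactamase read; loss of signal indicates cytotoxicity.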

The target of test [3] is Cellular tumor antigen p53 (Homo sapiens) (UniProt P04637). Kind of test: TOX21_p53_BLA_p5_ratio: Tox21 HCT-116 p53 Agonism Beta-lactamase Assay, Ratio, Phase 5 (AID 2283599). In a few lines:
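HCT-116 cells carrying a p53-inducible beta-lactamase reporter were seeded at 4000 cells/well and dosed after 5 h with compound in DMSO (217-fold dilution). After 16 h at 37C, CCF4-AM substrate was added for 2 h, and the 460/530 nm emission ratio was scored as gain-of-signal versus DMSO.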

Test [4] shares this target. Kind of test: TOX21_p53_BLA_p4_ratio: Tox21 HCT-116 p53 Agonism Beta-lactamase Assay, Ratio, Phase 4 (AID 2283601). Summed up: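 HCT116 cells carrying an inducible beta-lactamase reporter were plated at 4000 cells/well, rested 5 h, then exposed to compounds in DMSO (217-fold dilution) for 16 h at 37C. CCF4-AM substrate was loaded 2 h at room temperature; 460/530 nm emission ratio scored gain-of-signal versus DMSO.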

The nature of test [5]: Tanguay_ZF_120hpf_MORT_legacy: (Legacy) Oregon State University Tanguay Lab 120 Hour Post-fertilization zebrafish Assay for Mortality (AID 2283633). Summed up: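 Dechorionated Tropical 5D wild-type zebrafish embryos, one per well from 6 hpf, static exposure in 0.64% DMSO at 28C until 120 hpf. Mortality scored as binary by brightfield microscopy at 24 and 120 hpf.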
The nature of test [6]: Tanguay_ZF_120hpf_YSE_legacy: (Legacy) Oregon State University Tanguay Lab 120 Hour Post-fertilization zebrafish Assay for Yolk Sac Edema (AID 2283634). In a few lines: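 Dechorionated Tropical 5D wild-type zebrafish embryos were exposed statically, one per well, from 6 to 120 hpf at 28C in 0.64% DMSO. Yolk sac edema was scored present/absent by brightfield at 120 hpf, and dead embryos were excluded.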

The nature of test [7]: Tanguay_ZF_120hpf_AXIS_legacy: (Legacy) Oregon State University Tanguay Lab 120 Hour Post-fertilization zebrafish Assay for Body Axis Malformation (AID 2283635). In a few lines: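 Dechorionated wild-type Tropical 5D zebrafish embryos, one per well, statically exposed from 6 hpf to 120 hpf at 28C in 0.64% DMSO final. Body axis malformation scored present/absent by brightfield microscopy at 120 hpf; dead embryos excluded.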

Test [8] can be described thus: Tanguay_ZF_120hpf_EYE_legacy: (Legacy) Oregon State University Tanguay Lab 120 Hour Post-fertilization zebrafish Assay for Eye Malformation (AID 2283636).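 Also: binary presence or absence of eye malformation scored by brightfield in 120 hpf larvae.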 Summed up:
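Dechorionated wild-type Tropical 5D zebrafish embryos were exposed statically from 6 hpf, one per well, to 120 hpf at 28C in sealed, foil-covered plates with 0.64% DMSO. Eye malformation was scored present/absent by brightfield microscopy against DMSO controls.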

Test [9] in a line: Tanguay_ZF_120hpf_SNOU_legacy: (Legacy) Oregon State University Tanguay Lab 120 Hour Post-fertilization zebrafish Assay for Snout Malformation (AID 2283637). Summed up: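 Tropical 5D wild-type zebrafish embryos, dechorionated with pronase at 4 hpf, were exposed singly from 6 hpf to 120 hpf statically at 28C in 0.64% DMSO. Snout malformation was scored present/absent by brightfield microscopy, fitted against DMSO.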

A short description of test [10]: TOX21_p53_BLA_p5_viability: Viability Assessment in the Tox21 HCT-116 p53 Agonism Beta-lactamase Assay, Phase 5 (AID 2283600). In a few lines: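 HCT-116 p53 beta-lactamase reporter cells, 4000/well, were exposed to compound (pin transfer, 217-fold dilution) for 16 hours at 37C. Cellular ATP was read by CellTiter-Glo luminescence after 30 min at room temperature.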

Inconclusive results are not listed. More than one record can exist for a structure, and the calls need not agree. Calls of active or inactive are those of the source. The calls were made as follows: active = hit-call score of the fitted dose curve at least 0.9, where 1 is the maximum; inconclusive = response in the unintended direction; inactive = score below 0.9.

Sequence of Cellular tumor antigen p53 (Homo sapiens) (P04637 whole entry, looked up): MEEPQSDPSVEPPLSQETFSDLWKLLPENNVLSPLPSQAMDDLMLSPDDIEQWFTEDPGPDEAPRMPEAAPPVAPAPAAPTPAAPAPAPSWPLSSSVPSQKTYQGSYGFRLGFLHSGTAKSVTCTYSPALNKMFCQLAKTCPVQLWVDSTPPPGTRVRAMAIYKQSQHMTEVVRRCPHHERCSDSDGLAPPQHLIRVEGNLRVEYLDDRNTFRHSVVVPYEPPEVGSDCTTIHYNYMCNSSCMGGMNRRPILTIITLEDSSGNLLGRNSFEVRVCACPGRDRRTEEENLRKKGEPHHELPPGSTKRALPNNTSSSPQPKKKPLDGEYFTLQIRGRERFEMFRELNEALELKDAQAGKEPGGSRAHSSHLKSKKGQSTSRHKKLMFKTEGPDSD

Take `COc1ccc(O)c(C(C)(C)C)c1`: the result in test [1], in [2], in [3], in [4], in [5] and in test [6] was inactive. Also, the molecule was called inactive in [7], in test [8] and in [9]. In test [4], the AC50 is 86.1 µM (active).

Take `Clc1ccc(C(Cl)(Cl)Cl)cc1`: the outcome in test [1], in test [3], in test [4], in test [5], in [6] and in test [7] was inactive. The call in [8] was inactive.

On to `CCCCCCCCOC(=O)c1ccccc1C(=O)OCCCCCCCC`, for which the outcome in [1], in test [3], in test [10], in [4], in [5] and in test [6] was inactive. Besides, the result in test [7], in [8] and in test [9] was inactive.

Take `Nn1cnnc1`: the outcome in [1], in [2], in test [4], in test [5], in test [6] and in [7] was inactive. Further, the molecule was called inactive in [8] and in [9].

Consider `ClC1=C(Cl)[C@]2(Cl)[C@@H]3[C@@H]4C[C@@H]([C@H]5O[C@@H]45)[C@@H]3[C@@]1(Cl)C2(Cl)Cl`, for which the result in [1], in [2], in test [3], in test [10], in [4] and in [5] was inactive. Further, the molecule was classed as inactive in test [6], in test [8] and in [9].

As for `Cc1ccccc1[N+](=O)[O-]`, the result in [1], in test [2], in test [3], in test [10], in test [4] and in [6] was inactive. The outcome in test [7], in [8] and in test [9] was inactive.

For `CCC(=O)O[C@H]1CC[C@H]2[C@@H]3CCC4=CC(=O)CC[C@]4(C)[C@H]3CC[C@]12C`, the result in [1], in [3], in test [10], in test [5], in test [6] and in [7] was inactive. Moreover, the molecule was classed as inactive in [8] and in test [9].

Turning to `O=S(=O)(O)C(F)(F)C(F)(F)C(F)(F)C(F)(F)C(F)(F)C(F)(F)F`, the outcome in [1], in [2], in [3], in [5], in test [6] and in test [7] was inactive. Besides, the molecule was called inactive in test [8] and in test [9].

As for `CCNc1nc(NC(C)C)nc(SC)n1`, the molecule was called inactive in test [5], in [6], in test [7], in test [8] and in test [9].

With `c1ccc(-c2ccccc2)cc1`, the result in test [1], in test [3], in test [10], in [4], in [5] and in [6] was inactive. Further, the molecule was classed as inactive in [7] and in test [8].

Consider `Oc1ccc(Cl)cc1Cl`, for which the result in test [1], in [2], in test [3], in test [10], in [4] and in [5] was inactive. The molecule was called inactive in [7], in test [8] and in [9].

As to `CCC(C)(CC)c1cc(NC(=O)c2c(OC)cccc2OC)on1`, the molecule was called inactive in [5], in test [6], in test [7], in test [8] and in [9].

With `CCCCCCCCCc1ccc(O)cc1`, the result in [2], in test [3], in test [10], in test [4], in test [5] and in test [6] was inactive. The molecule was classed as inactive in [8] and in [9].

For the molecule `O=S(=O)(O)C(F)(F)C(F)(F)C(F)(F)C(F)(F)F`, the outcome in [1], in [2], in test [3], in test [10], in test [4] and in test [5] was inactive. For the same molecule, the outcome in test [7], in [8] and in test [9] was inactive.

As to `Cc1cccc(C)c1N`, the outcome in test [1], in [2], in [3], in test [4], in [5] and in [6] was inactive. Moreover, the call in [7], in test [8] and in test [9] was inactive.

On to `CCOP(=S)(OCC)SCSC(C)(C)C`, for which the result in test [4], in test [5], in test [6], in test [8] and in test [9] was inactive.

Regarding `C1CC2OC2CC1C1CO1` (stereo unspecified), the outcome in test [1], in [2], in test [10], in test [4], in test [5] and in test [8] was inactive. In addition, the outcome in test [9] was inactive.

With `O=C(O)C(F)(F)C(F)(F)C(F)(F)C(F)(F)C(F)(F)F`, the result in [1], in [3], in test [4], in test [5], in [6] and in test [7] was inactive. The outcome in [8] and in test [9] was inactive.

For orientation: AC50 means the concentration at which the activity in the assay is half-maximal.

These data come from PubChem BioAssay (EPA / NIEHS).
